Results reported in publication PMC7862700, “An all-to-all approach to the identification of sequence-specific readers for epigenetic DNA modifications on cytosine”.

What was measured:
Assay in all cases: DAPPL (digital affinity profiling via proximity ligation, sequencing); 10 mM Tris-HCl pH 7.5, 50 mM NaCl, 1 mM DTT, 4% glycerol, room temperature, 30 min; GST-TFs on glutathione beads, 16-mer random dsDNA library, 0.1% formaldehyde crosslink after washing; high values mean tight binding
Conditions in all cases: protein: recombinant; tags: N-terminal GST; dsDNA, one strand shown
SPIC = target: T1, SPIC (Homo sapiens, UniProt Q8N5J4 1-248)
T1 sequence: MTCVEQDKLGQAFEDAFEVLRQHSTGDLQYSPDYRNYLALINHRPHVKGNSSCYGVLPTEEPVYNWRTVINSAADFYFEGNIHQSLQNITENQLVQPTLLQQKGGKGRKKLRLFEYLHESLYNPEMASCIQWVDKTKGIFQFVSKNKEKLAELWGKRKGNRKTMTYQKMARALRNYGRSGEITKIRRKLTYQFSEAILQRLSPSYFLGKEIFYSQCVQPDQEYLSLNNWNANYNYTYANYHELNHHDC
How it was run: (§1)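 In yeast, human transcription factors were expressed with a GST fusion, then pulled down on glutathione beads and given DNA barcodes. Pooled with a tag-only sample, they were exposed to 200 nmole of a 16-mer random double-stranded DNA library (Tris/NaCl/DTT/glycerol buffer, room temperature, 30 min), washed, crosslinked with 0.1% formaldehyde, proximity-ligated using BsaI/T4 ligase for 1 h at 37 °C, PCR-amplified and read on an Illumina NextSeq500. Each hexamer's frequency of reads for a factor, divided by the matching frequency for the tag-only sample, gives the binding signal.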

ELF3 = target: T2, ELF3 (Homo sapiens, UniProt P78545 1-371)
T2 sequence: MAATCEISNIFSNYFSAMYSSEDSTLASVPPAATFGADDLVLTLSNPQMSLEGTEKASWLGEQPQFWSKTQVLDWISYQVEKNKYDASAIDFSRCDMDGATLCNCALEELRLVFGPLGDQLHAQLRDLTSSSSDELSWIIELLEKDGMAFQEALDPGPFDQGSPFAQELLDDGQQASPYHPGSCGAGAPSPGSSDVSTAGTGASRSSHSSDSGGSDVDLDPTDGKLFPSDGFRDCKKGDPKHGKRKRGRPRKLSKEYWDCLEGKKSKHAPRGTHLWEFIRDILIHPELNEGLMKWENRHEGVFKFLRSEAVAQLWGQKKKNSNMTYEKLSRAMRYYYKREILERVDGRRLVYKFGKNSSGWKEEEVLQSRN
How it was run: as §1

ERG = target: T3, ERG (Homo sapiens, UniProt P11308 1-479)
T3 sequence: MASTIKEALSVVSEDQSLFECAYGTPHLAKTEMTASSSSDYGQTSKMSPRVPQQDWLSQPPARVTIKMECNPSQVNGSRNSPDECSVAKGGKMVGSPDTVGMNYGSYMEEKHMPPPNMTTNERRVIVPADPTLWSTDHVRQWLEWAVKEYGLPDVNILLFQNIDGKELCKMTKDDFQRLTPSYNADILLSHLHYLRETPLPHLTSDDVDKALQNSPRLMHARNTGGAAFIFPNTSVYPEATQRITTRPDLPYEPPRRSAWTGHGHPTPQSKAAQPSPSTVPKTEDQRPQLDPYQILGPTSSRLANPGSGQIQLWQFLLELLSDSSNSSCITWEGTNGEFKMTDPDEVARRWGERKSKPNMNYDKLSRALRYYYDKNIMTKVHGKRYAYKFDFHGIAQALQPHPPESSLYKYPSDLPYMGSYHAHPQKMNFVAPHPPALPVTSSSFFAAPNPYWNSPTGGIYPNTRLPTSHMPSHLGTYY
How it was run: as §1

EHF = target: T4, EHF (Homo sapiens, UniProt Q9NZC4 1-300)
T4 sequence: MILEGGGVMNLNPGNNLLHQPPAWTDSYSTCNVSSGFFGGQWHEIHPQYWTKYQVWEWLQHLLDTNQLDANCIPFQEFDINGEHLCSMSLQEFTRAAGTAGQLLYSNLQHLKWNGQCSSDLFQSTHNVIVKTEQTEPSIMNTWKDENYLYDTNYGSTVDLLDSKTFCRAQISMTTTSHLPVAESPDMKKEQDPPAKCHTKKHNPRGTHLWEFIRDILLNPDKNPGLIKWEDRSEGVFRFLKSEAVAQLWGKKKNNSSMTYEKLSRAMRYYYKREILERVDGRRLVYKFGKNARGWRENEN
How it was run: as §1

ELK4 = target: T5, ELK4 (Homo sapiens, UniProt P28324-2 1-405)
T5 sequence: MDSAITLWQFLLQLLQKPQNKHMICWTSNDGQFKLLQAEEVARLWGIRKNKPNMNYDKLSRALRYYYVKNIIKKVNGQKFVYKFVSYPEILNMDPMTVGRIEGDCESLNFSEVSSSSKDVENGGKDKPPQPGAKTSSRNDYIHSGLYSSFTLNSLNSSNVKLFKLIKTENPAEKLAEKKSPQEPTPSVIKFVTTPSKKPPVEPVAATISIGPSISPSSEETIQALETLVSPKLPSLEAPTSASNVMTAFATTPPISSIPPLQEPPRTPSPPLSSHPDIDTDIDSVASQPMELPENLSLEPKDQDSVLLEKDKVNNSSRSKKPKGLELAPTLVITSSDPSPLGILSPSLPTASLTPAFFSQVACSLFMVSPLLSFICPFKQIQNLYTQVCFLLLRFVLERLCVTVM
How it was run: as §1

ETV2 = target: T6, ETV2 (Homo sapiens, UniProt O00321 1-342)
T6 sequence: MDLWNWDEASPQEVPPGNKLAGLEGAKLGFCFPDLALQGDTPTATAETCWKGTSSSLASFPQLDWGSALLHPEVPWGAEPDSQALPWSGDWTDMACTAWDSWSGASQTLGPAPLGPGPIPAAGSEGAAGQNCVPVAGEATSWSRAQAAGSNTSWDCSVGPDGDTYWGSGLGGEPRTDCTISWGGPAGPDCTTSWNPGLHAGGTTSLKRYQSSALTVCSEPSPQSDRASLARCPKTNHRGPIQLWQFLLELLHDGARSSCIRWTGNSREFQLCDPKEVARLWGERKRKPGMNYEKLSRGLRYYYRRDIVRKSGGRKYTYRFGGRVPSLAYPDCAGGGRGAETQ
How it was run: as §1

ETV1 = ETV1 (Homo sapiens, UniProt P50549 1-477)
How it was run: as §1

ETV3L = target: T7, ETV3L (Homo sapiens, UniProt Q6ZN32 1-361)
T7 sequence: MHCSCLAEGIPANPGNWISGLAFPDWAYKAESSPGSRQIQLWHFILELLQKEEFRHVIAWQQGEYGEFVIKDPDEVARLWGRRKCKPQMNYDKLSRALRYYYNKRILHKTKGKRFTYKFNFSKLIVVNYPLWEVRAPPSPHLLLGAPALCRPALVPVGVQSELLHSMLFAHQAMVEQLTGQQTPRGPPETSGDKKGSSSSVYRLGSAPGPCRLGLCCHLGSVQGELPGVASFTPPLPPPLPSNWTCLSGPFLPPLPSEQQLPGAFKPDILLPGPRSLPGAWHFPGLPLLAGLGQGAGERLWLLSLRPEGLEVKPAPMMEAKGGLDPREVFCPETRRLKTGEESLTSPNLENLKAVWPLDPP
How it was run: as §1

SPDEF = target: T8, SPDEF (Homo sapiens, UniProt O95238 1-335)
T8 sequence: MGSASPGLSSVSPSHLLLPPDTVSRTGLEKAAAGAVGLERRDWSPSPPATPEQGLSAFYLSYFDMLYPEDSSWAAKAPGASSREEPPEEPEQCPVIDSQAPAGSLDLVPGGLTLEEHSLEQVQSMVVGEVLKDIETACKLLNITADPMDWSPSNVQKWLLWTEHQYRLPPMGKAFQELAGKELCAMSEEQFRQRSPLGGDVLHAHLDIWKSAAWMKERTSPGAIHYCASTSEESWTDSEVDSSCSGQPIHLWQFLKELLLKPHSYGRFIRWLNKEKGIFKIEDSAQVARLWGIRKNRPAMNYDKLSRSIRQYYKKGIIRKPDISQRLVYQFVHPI
How it was run: as §1

ETV3 = target: T9, ETV3 (Homo sapiens, UniProt P41162-2 1-143)
T9 sequence: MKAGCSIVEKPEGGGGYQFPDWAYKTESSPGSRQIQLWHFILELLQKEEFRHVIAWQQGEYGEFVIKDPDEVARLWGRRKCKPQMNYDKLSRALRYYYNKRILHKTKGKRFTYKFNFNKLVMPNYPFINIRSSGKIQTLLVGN
How it was run: as §1

SPI1 = SPI1 (Homo sapiens, UniProt P17947 1-270)
How it was run: as §1

SPIB = SPIB (Homo sapiens, UniProt Q01892 1-262)
How it was run: as §1

ELK3 = target: T10, ELK3 (Homo sapiens, UniProt P41970 1-407)
T10 sequence: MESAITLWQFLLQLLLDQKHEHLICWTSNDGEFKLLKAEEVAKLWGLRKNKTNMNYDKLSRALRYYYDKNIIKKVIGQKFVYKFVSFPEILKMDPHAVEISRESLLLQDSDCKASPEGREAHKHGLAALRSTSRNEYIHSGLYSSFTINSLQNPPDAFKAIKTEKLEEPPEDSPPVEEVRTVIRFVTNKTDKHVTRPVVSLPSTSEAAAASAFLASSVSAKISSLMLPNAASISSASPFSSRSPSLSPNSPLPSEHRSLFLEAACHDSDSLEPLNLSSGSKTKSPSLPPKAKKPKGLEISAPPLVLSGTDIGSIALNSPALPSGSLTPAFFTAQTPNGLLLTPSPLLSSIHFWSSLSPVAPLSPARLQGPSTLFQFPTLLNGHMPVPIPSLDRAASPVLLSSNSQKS
How it was run: as §1

FEV = target: T11, FEV (Homo sapiens, UniProt Q99581 1-238)
T11 sequence: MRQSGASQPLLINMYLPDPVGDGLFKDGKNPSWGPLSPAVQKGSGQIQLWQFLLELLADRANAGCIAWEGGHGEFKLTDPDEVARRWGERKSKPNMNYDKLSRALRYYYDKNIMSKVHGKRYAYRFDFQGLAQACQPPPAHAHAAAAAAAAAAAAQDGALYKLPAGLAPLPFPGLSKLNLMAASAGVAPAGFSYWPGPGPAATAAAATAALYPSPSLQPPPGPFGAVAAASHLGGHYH
How it was run: as §1

ERF = target: T12, ERF (Homo sapiens, UniProt P50548 1-548)
T12 sequence: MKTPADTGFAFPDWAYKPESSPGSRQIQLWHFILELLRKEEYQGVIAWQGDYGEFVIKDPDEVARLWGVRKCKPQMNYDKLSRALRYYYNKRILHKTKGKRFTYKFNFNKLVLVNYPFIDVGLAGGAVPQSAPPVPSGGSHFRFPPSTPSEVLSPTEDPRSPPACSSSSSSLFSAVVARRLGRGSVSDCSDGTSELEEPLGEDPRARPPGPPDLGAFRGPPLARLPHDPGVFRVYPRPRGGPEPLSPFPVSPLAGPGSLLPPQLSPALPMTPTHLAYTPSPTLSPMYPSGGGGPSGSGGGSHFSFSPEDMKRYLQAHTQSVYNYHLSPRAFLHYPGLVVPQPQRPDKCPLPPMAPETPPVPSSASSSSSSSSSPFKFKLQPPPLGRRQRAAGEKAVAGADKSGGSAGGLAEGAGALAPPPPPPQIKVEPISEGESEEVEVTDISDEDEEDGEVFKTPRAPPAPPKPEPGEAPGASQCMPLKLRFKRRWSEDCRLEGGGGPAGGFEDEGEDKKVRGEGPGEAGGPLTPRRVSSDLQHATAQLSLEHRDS
How it was run: as §1

SPIB, sequence (Q01892 whole entry): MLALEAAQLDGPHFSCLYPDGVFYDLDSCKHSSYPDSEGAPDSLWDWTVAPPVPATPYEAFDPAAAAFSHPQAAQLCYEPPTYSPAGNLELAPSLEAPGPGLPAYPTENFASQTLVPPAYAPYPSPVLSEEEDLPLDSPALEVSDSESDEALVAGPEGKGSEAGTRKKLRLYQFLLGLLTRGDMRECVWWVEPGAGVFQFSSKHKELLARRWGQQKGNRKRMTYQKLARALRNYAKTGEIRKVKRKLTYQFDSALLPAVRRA
ETV1, sequence (P50549 whole entry): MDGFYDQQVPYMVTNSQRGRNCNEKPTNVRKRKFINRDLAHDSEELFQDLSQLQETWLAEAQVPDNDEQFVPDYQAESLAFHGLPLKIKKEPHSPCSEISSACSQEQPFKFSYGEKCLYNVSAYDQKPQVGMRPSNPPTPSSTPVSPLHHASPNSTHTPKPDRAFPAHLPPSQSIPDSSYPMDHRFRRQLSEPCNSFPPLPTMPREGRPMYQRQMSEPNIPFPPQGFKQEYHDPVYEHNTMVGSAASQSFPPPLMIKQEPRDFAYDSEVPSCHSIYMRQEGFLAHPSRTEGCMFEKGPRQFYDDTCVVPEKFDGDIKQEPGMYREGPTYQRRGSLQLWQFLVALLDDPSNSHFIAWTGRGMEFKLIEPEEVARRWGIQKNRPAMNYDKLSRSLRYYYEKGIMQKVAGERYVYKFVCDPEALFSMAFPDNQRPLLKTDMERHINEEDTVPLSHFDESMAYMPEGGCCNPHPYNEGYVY

AGGTGT
binding signal (SPIC): 1.02 fold enrichment (6-mer frequency, TF over GST control)
binding signal (ELF3): 1.05 fold enrichment (6-mer frequency, TF over GST control)

AGGTCC
binding signal (ERG): 1.02 fold enrichment (6-mer frequency, TF over GST control)
binding signal (EHF): 1.05 fold enrichment (6-mer frequency, TF over GST control)
binding signal (SPIC): 1.2 fold enrichment (6-mer frequency, TF over GST control)
binding signal (ELK4): 1.02 fold enrichment (6-mer frequency, TF over GST control)
binding signal (ETV2): 1.08 fold enrichment (6-mer frequency, TF over GST control)
binding signal (ELF3): 1.07 fold enrichment (6-mer frequency, TF over GST control)
binding signal (ETV1): 1.05 fold enrichment (6-mer frequency, TF over GST control)
binding signal (ETV3L): 1.03 fold enrichment (6-mer frequency, TF over GST control)
binding signal (SPDEF): 1.24 fold enrichment (6-mer frequency, TF over GST control)
binding signal (ETV3): 1.03 fold enrichment (6-mer frequency, TF over GST control)

GGCGTT
binding signal (SPI1): 1.03 fold enrichment (6-mer frequency, TF over GST control)
binding signal (SPIB): 1.05 fold enrichment (6-mer frequency, TF over GST control)
binding signal (ELK3): 1.02 fold enrichment (6-mer frequency, TF over GST control)
binding signal (FEV): 1.01 fold enrichment (6-mer frequency, TF over GST control)
binding signal (SPIC): 1.08 fold enrichment (6-mer frequency, TF over GST control)
binding signal (ETV2): 1.13 fold enrichment (6-mer frequency, TF over GST control)
binding signal (ELF3): 1.1 fold enrichment (6-mer frequency, TF over GST control)
binding signal (ERF): 1.01 fold enrichment (6-mer frequency, TF over GST control)
binding signal (ETV3L): 1.09 fold enrichment (6-mer frequency, TF over GST control)
